BoNT-F LC inh = BoNT/F light chain protease inhibitors, primary screen, biochemical, flow cytometry, MLPCN library | Botulinum neurotoxin type F light chain protease (Clostridium botulinum) | Multiplex microsphere protease cleavage assay | inhibition, % at 10 µM | 360,000 compounds, 0.22% hits | AID 588497, 2011; in the data active = inhibition above about 35%, passing the limit was not always enough; inconclusive = no clear call, values can overlap the other calls; also: plate controls were buffer without enzyme for full effect and enzyme alone for no effect
BoNT-A LC inh2 = BoNT/A light chain protease inhibitors, primary screen, biochemical, flow cytometry, MLPCN library; Botulinum neurotoxin type A light chain protease (Clostridium botulinum A str. ATCC 3502); multiplex microsphere protease substrate cleavage; inhibition, % at 10 µM; 360,000 compounds, 0.17% hits; AID 588499, 2011; also: plate controls were buffer without enzyme for full effect and enzyme alone for no effect
Anthrax LF inh2 = Bacillus anthracis LF protease inhibitors, primary screen, biochemical, multiplex microsphere, MLPCN library. Lethal factor (Bacillus anthracis), P15917. multiplex microsphere protease cleavage assay. inhibition, % at 10 µM. 360,000 compounds, 0.12% hits. AID 588501, 2011; also: plate controls were buffer without enzyme for full effect and enzyme alone for no effect
Target sequence (P15917 whole entry, looked up): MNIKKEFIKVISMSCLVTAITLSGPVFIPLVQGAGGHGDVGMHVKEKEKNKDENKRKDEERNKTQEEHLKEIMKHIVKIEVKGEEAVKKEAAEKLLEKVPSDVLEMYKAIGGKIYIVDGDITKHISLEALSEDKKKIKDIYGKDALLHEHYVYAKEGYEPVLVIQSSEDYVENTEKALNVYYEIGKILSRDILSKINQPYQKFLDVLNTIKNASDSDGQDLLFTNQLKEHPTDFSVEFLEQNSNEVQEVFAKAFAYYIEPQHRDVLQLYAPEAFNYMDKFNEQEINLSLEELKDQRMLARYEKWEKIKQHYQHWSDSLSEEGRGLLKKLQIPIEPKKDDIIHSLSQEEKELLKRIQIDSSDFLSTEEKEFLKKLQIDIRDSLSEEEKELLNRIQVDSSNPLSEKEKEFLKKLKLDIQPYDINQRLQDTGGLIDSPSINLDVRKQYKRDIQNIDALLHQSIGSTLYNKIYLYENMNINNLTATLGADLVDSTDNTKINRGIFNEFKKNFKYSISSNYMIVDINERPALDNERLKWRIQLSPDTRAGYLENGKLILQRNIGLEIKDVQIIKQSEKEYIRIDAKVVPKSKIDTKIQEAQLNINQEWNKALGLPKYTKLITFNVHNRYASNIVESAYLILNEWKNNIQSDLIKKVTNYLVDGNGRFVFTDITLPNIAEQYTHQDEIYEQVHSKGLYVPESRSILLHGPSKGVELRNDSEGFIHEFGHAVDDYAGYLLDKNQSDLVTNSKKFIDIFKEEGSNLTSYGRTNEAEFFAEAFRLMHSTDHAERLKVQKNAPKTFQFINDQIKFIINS
MazF activator = activators of E. coli MazEF toxin-antitoxin RNase, primary screen, biochemical, fluorescence, uHTS | Endoribonuclease toxin MazF (Escherichia coli (strain K12)), P0AE70 | FAM/BHQ RNA-DNA oligo cleavage fluorescence, 5 h | activation, % at 20 µM | 350,000 compounds, 0.32% hits | AID 504720, 2011; in the data active = activation above about 50%
Bead autofluor = counter-screen for toxin protease inhibitors: compound fluorescence; compound autofluorescence counterscreen, microsphere flow cytometry; hits give high values; AID 624483; 360,000 compounds, 3.1% hits; fluorescence intensity (no concentration beside the values); in the data active = fluorescence intensity above about 16000; inconclusive = no clear call, values can overlap the other calls
* = called active by the depositor; ? = inconclusive; . = no result shown. Sampled rows, rich in hits. Any-hit rate of the full collection: about 3.7%. Rule as the data show it, unless noted: active = inhibition above about 30%; inconclusive = no clear call, values can overlap the other calls; inactive = below that.

SMILES	BoNT-F LC inh	BoNT-A LC inh2	Anthrax LF inh2	MazF activator	Bead autofluor
O=C1[C@H]2[C@@H](C(=O)N1c1cc(Cl)cc(Cl)c1)[C@]1(C(=O)Nc3ccccc31)N1CCC[C@@H]21	-1	0	-2	1	20946*
CN(C)c1ccc(Nc2cc(Cl)ncn2)cc1	-95	-3	-24	10	4478
Cc1cc2cc(C(c3nnnn3CC3CCCO3)N3CCCc4ccccc43)c(=O)[nH]c2cc1C (centres undefined)	-11	1	1	6	24311*
COc1ccc(C(=O)C[N+]2(C)CCOCC2)cc1	46*	-5	-52	-21	3259
COCCN1C(=O)N[C@@H](CCc2ccccc2)[C@H](C(=O)OC)[C@H]1C	-4	0	-6	-5	3992
CCc1cc(-c2n[nH]c(=S)n2C(C)c2ccccc2)cs1 (centres undefined)	5	6	0	2	21656*
Cc1oc(C2CC2)cc1C(=O)O	-1	1	-2	4	19572*
Cc1ccc(NC(=O)CSc2nc3ccccc3c3nc4ccccc4n23)cc1	1	0	0	27	19179*
CC(C)c1ccc(NNC(=O)C2CCC2)cc1	?	-9	-13	-1	4161
Cc1cccc(Nc2nc(N3CCCC3)nc(N3CCCC3)n2)c1	0	1	-2	3	22488*
Cc1cc(C)nc(N2CCCC(C(=O)NCc3cccs3)C2)n1 (centres undefined)	3	3	-4	-2	21442*
C#CC(CC)(CC)NC(=O)/C=C/C(=O)O	?	1	32*	3	?
COc1ccc(/C=C2\SC(=S)N(CCCCCC(=O)Nc3cc(C)on3)C2=O)cc1OC	1	3	6	8	5634
CCOC(=O)N1CCC(NC(=O)CCc2c(C)nc3nc(C)nn3c2C)CC1	6	0	-3	1	8266
COC(=O)c1cc(Br)ccc1NC(=O)CCNC(=O)c1ccco1	-2	-1	-5	-2	3694
COc1ccc(C(=O)NCCS(=O)(=O)N2CCc3ccccc3C2)cc1OC	.	.	.	-1	.
O=C(c1ccco1)N1CCN(Cc2cc(=O)c(OCc3c(F)cccc3Cl)co2)CC1	0	0	-3	3	5722
CCN1C(=O)NC(=O)/C(=C\c2cn(CC(=O)N3CCCCC3)c3ccccc23)C1=O	-12	-4	0	117*	5727
O=C(Nc1ccc(NS(=O)(=O)c2ccccc2)cc1)c1ccccc1	-20	-3	-12	26	4015
CC(C)(C)OC(=O)C[C@H]1C/C=C\C[C@@H](CC(=O)N(CCO)Cc2ccccc2)C(=O)N[C@H](Cc2ccccc2)COC1=O	0	0	2	0	4030
CCc1cccc(NC(=O)CCc2nc(-c3cccs3)no2)c1	-9	0	-4	10	5753
CCOc1c(Cl)cc(C(=O)Nc2ccccc2C(=O)O)cc1Cl	2	?	-3	-5	19009*
O=C1CS/C(=N\C(=O)N2c3ccccc3Sc3ccccc32)N1	-3	-1	1	12	24179*
O=C1c2cccc(NCCCNCCO)c2C(=O)c2cccc(NCCCNCCO)c21	-102	30*	-56	-7	2093
O=C(CNC(=O)c1ccccc1F)OC(C(=O)Nc1cc(C(F)(F)F)ccc1Cl)c1ccccc1 (centres undefined)	4	2	0	8	22099*
SMILES	BoNT-F LC inh	BoNT-A LC inh2	Anthrax LF inh2	MazF activator	Bead autofluor
Cc1nn(C2CC(O)C(O)C(CO)O2)c(=O)[nH]c1=O (centres undefined)	-2	0	2	2	2837
COc1cccc(C(=O)Nn2cnnc2)c1	-7	0	-2	-1	4632
Cc1ccc(C)c(NC(=S)NC23CN4CN(CN(C4)C2)C3)c1	-11	0	-3	10	4397
CCN(CCNC(=O)C1CCN(Cc2nc(-c3ccc(Cl)cc3)oc2C)CC1)c1ccccc1	-9	-5	-4	1	22915*
CC(=O)Nc1cccc(NC(=O)c2cccc(S(=O)(=O)N3CCN(Cc4ccccc4)CC3)c2)c1	.	.	.	1	.
O=C(NCCN1CCOCC1)C1CCC(=O)N1Cc1ccc(F)cc1 (centres undefined)	-4	-1	0	0	24197*
COc1cc(Cl)ccc1OC1(C)CCN(Cc2ccc(-c3ccccn3)cc2)C1 (centres undefined)	-2	0	-3	.	2889

Compound activity from PubChem BioAssay.
